# High-throughput results as filed in PubChem.
# This is one part of a sample in which hits are shown more often than they occur.
# Vaccinia mCherry – vaccinia inhibition (mCherry reporter) | Vaccinia virus mCherry reporter infection, fluorescence | Potency, µM (titrated, usually from 36.5 µM), without a hit: top-dose activity change, negative = inhibition, actives largely listed as inhibitors | hit rate 0.63% among 310,000 | AID 720579; calls by dose curve; tested in A549 cells; note: potency is the fitted concentration of half-maximal effect; % is set by controls: 0 for no effect and ±100 for the full control effect; nearly all actives have a fitted effect of over 35% in size
# Shiga inhibitor – inhibitors of Shiga toxin in Vero cells; Vero cells, Shiga toxin protein synthesis inhibition reporter; inhibition, % at 38.7 µM; hit rate 9.2% among 290,000; AID 2315; in the data active = inhibition mostly above about 28%, no sharp cut-off; inactive = mostly below about 43%; note: 0% is about no effect
# CHX counter – counter-screen hit for Shiga toxin inhibitors, cycloheximide; cell reporter, cycloheximide protein synthesis inhibition counterscreen; AID 2314; hit rate 12% among 300,000; max response, %; in the data active = max response mostly above about 13%, no sharp cut-off; inactive = mostly below about 14%; note: read at 38.3 µM for the half of the compounds with a filed dose; 0% is about no effect
# MARV entry inh – inhibitors of Marburg virus binding or cell entry | Marburg virus pseudotyped entry inhibition, cell reporter | Potency, µM (series often up to 37.8 µM), inactives show at the highest dose activity change, negative = inhibition, most hits filed as inhibitors | hit rate 1.8% among 300,000 | AID 540276; calls by dose curve; tested in HEK293 cells; note: potency is the fitted concentration of half-maximal effect; % is set by controls: 0 for no effect and ±100 for the full control effect
# Lassa entry inh – Lassa virus entry inhibition. Lassa virus pseudotype entry inhibition, cell reporter. Potency, µM (highest dose often 37.9 µM), for the others: at the highest dose activity change, negative = inhibition, usual class: inhibitors. hit rate 1.2% among 300,000. AID 540256; calls by dose curve; tested in HEK293 cells; note: potency is the fitted concentration of half-maximal effect; % is set by controls: 0 for no effect and ±100 for the full control effect; nearly all actives have a fitted effect of over 50% in size
# Vaccinia Venus – inhibitors of vaccinia virus (Venus reporter); hit rate 0.46% among 330,000; Vaccinia virus Venus reporter expression, fluorescence; AID 720580; Potency, µM (series often up to 36.5 µM), for inactives: at the highest dose activity change, negative = inhibition, hits mostly inhibitors; calls by dose curve; tested in A549 cells; note: potency is the fitted concentration of half-maximal effect; % is set by controls: 0 for no effect and ±100 for the full control effect; nearly all actives have a fitted effect of over 30% in size
# * hit, by the source's call; i = inactive; u = inconclusive; x = not tested or not shown; + = active, no number; [ ] = dose if it differs, or a comment.
SMILES,Vaccinia mCherry,Shiga inhibitor,CHX counter,MARV entry inh,Lassa entry inh,Vaccinia Venus
CC(C)Cn1c(=O)c2sccc2n2c(CCCC(=O)Nc3ccc(Cl)cc3)nnc12,-3.4%,x,x,x,21.3%[46.1 µM],-4.3%
COc1ccc(C2(O)CCN(C(=O)NC3CCCCC3)CC2)cc1,-17.2%,24.0,13.2,3.66µM*,-6.5%,-6.2%
Cc1ccc2oc(=O)n(CCOc3ccccc3)c2c1,i,39.3*,35.1*,0.4%[46.1 µM],5.1%,-11.1%
CC(C)(C)c1ccc(C(=O)Nc2cccc(-n3cnnn3)c2)cc1,x,34.1*,24.3*,x,x,x
COC(=O)C1=C(C)N(CC2CC2)C(=O)NC1c1ccccc1 (centres undefined),x,x,x,-5.3%[14.2 µM],x,x
COc1cccc(-n2c(-c3ccco3)nc3c(cnn3-c3ccccc3C)c2=O)c1,-13.7%,x,x,u,u,-3.4%
CCOc1ccc(C(=O)N2CCN(Cc3cc(=O)n4nc(-c5cccc(OC)c5)sc4n3)CC2)cc1,u,x,x,x,-14.6%[46.1 µM],-19.2%
CCOC(=O)Cn1c(=O)oc2cc(S(=O)(=O)N3CCN(c4ccc(F)cc4)CC3)ccc21,i,x,x,8.5%[46.1 µM],0.5%[46.1 µM],-2.0%
Cc1cc(C(=O)OCC(=O)Nc2ccccc2C#N)c(C)o1,-14.1%,x,x,8.9%,6.4%,-8.0%
CC(C)c1ccc(/C=C2\SC(=S)N(CCC(=O)NCCCn3ccnc3)C2=O)cc1,-25.1%,104.1*,60.6*,u,u,-23.1%
NC(=O)N/N=C/c1sc(=O)n(-c2ccccc2)c1Cl,-14.6%,46.8,15.6*,-1.2%,8.1%,-4.0%
CCc1ccc(OCC(=O)NC(C)C)cc1,i,110.7*,27.1*,27.7%[46.1 µM],5.5%[46.1 µM],-4.4%
COc1ccc(NC(=O)Cc2ccccc2)cn1,-3.1%,47.0,-0.5,6.1%[46.1 µM],u,1.9%
COCCNC(=O)CSc1nc2ccc(N3CCOCC3)cc2c(=O)n1CCc1ccccc1,x,+,14.4*,-10.7%,-29.1%,x
Nc1ccc(C(=O)Nc2ccco2)cc1,-7.6%,32.5*,23.3,-4.3%[46.1 µM],51.0%,-10.4%
COC(=O)c1cc(S(=O)(=O)N2CCN(Cc3ccccc3)CC2)c[nH]1,-0.6%,-7.3,8.9,3.7%[46.1 µM],u,-24.1%
CN1CCN(c2ccc(NC(=O)c3sc4ccccc4c3Cl)cc2)CC1,-15.5%,81.7*,42.7*,u,u,-16.8%
C(=C\c1ccccn1)/c1ccncc1,-6.4%,77.8*,21.5*,x,x,-3.6%
COc1ccc(-n2nc(C(=O)NCCc3ccc(Cl)cc3)c3c4ccccc4n(C)c3c2=O)cc1,-10.9%,x,x,9.2%[46.1 µM],21.7%[46.1 µM],-9.2%
C=CC(=O)N1C/C=C\C(c2ccc(OC)cc2)N(Cc2ccc(F)cc2)C(=O)C1 (centres undefined),u,1.7,0.8,x,x,0.891µM*
COc1cc(OC)c(C2C=C(c3ccc(C)cc3)Nc3c(C(=O)Nc4ccccc4)cnn32)cc1OC (centres undefined),-24.5%,x,x,x,-18.5%[46.1 µM],-26.3%
COc1cc(S(=O)(=O)n2ccnc2C(C)C)ccc1Br,-3.0%,x,x,u,u,-4.8%
Cc1cccc(Cc2cnc(NC(=O)c3ccc(C)o3)s2)c1,-14.9%,71.0*,34.7*,u,11.0%,u
CC(C)Cc1csc(=S)[nH]1,-23.5%,x,x,10.9%[46.1 µM],1.9%[46.1 µM],-26.0%
O=C(NCCc1ccccc1)c1cccc([N+](=O)[O-])c1,-2.3%,+,82.2*,u,3.7%,-1.7%
SMILES,Vaccinia mCherry,Shiga inhibitor,CHX counter,MARV entry inh,Lassa entry inh,Vaccinia Venus
COc1cccc(-c2nc(CS(=O)(=O)CC(=O)NCCc3ccc(Cl)cc3)c(C)o2)c1,-22.1%,x,x,-20.7%[46.1 µM],-4.1%[46.1 µM],-21.8%
Cc1nc2sc3c(c2c(=O)n1/N=C/c1cccnc1)CCCC3,-5.0%,-5.9,-1.7,4.9%[46.1 µM],-5.5%,-16.1%
Cc1c(CNC2CCC(C)CC2)c(C(=O)O)c(C)n1Cc1ccccc1F (centres undefined),4.2%,x,x,-2.6%[46.1 µM],-5.3%[46.1 µM],12.9%
CCCCCCCNC(=O)C1(CC2CC(c3ccc(Cl)cc3)=NO2)CCN(C(=O)CCCCCBr)CC1 (centres undefined),-3.2%,11.1,-1.6,x,x,u
O=S(=O)(c1ccc2ccccc2c1)n1nc(-c2ccco2)nc1NCc1ccc(F)cc1,1.9%,x,x,-9.8%[46.1 µM],0.9%[46.1 µM],-4.8%
CCCCCC(=O)N/N=C(\C)c1ccccn1,u,17.6,4.5,7.08µM*,u,u
O=C1CCCCN1CCC(=O)N1CCCC(N2CCN(c3ccccc3)CC2)C1 (centres undefined),x,-5.7,-0.9,x,x,x
CC(C)NC(=O)CCCOc1ccc(Cl)cc1Cl,-14.0%,33.9,34.0*,-3.6%,4.7%,-8.7%
COc1ccccc1CNCc1cccc(Oc2ccccc2)c1,-26.4%,11.6,6.6,11.2µM*,-14.6%[46.1 µM],-28.8%
Cc1c(C(=O)OCc2nc3ccsc3c(=O)[nH]2)oc2ccccc12,-14.7%,x,x,u,14.4%,-10.1%
Cc1ccc(S(=O)(=O)N/N=C/c2ccc(O)c(O)c2)cc1[N+](=O)[O-],u,128.4*,45.3*,-29.8%[46.1 µM],-13.5%[46.1 µM],-13.2%
Cc1c(-c2ccccc2)n[nH]c1C(=O)NN,-10.2%,97.1*,42.6*,-1.2%[46.1 µM],-1.5%,-5.8%
O=C(N/N=C/c1ccc(O)cc1)c1cc(-c2ccccc2)nc2ccccc12,x,65.3*,34.0*,x,x,x
COc1cc(NC(=O)CCS(=O)(=O)c2nc(-c3ccc4c(c3)OCO4)cc(C(F)(F)F)n2)cc(OC)c1OC,-14.8%,x,x,u,22.3%[46.1 µM],2.5%
O=C(NN=C(Cc1ccccc1)Cc1ccccc1)c1ccncc1,x,20.9,8.0*,x,x,x
COc1ccc(CCn2c3c(c(=O)[nH]c2=O)C(NC(=O)c2ccccc2)(C(F)(F)F)C(=O)N3)cc1OC (centres undefined),-4.6%,x,x,11.1%[46.1 µM],13.7%[46.1 µM],4.4%
COc1ccc(C(=O)/C=C/c2ccc3c(c2)OCCO3)cc1,-4.1%,92.2*,30.9*,-12.8%,-14.9%,-4.0%
CCCCNC(=O)c1nn2cc(Br)cnc2c1Br,-3.1%,22.2,23.1*,11.8%[46.1 µM],-1.2%,-9.0%
CN1CCc2[nH]c3ccc(Cl)cc3c2C1,-20.2%,x,x,x,x,14.9%
CCOc1ccc(/C=C/C(=O)C(C(N)=O)=C2SCCS2)cc1,4.47µM*,57.2*,34.5*,u,1.6%,-26.2%
NC(=Nc1ccccc1)Nc1ccccc1,x,-11.0,-2.2,x,x,x
O=C(c1ccc2c(c1)OCO2)C1CCCN(C2CCN(CCc3ccccc3)CC2)C1 (centres undefined),i,-16.3,-4.0,7.08µM*,u,-23.8%
CCSc1nnc2c(n1)OC(CC)N(C(C)=O)c1ccccc1-2 (centres undefined),-2.6%,x,x,16.6%[46.1 µM],10.5%[46.1 µM],4.9%
